Laboratory results from PubChem BioAssay (NCI).
About 83,000 compounds went through this panel and 20% of them were active in at least one assay; those are over-represented in the sample as a whole.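 Method: cells in 96-well plates; compound added at one concentration; 48 h incubation; percent growth measured; values under 10 scored active.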 Values without a mark were called inactive. Active and inactive are the calls of the source.

test system: LOX IMVI melanoma; experiment: NCI-60 one-dose screen, 48 h (100 = growth as untreated, 0 = no growth, -100 = all killed); conditions: 10 µM unless noted
Procedure: Growth inhibition of the LOX IMVI human tumor cell line is measured as a screen for anti-cancer activity. Cells are grown in 96 well plates and exposed to the test compound for 48 hours. Compounds are tested at a single concentration, which is 10^-5 M for most compounds. The reported endpoint is percent growth (GI% or GIPRCNT), where numbers from 0 - 100% represent growth inhibition, and numbers from -100% - 0 represent cell death. For example, a value of 40 represents 60% growth inhibition. A value of 0 means no net growth occurred over the course of the experiment. A value of -40 indicates 40% of cells at the beginning of the experiment died by the end of the experiment. A value of -100 means all cells are dead at the end of the experiment.
NCI-60 Human Tumor Cell Lines Screen was performed using the standard one-dose NCI protocol, which is described in more detail at https://dtp.cancer.gov/discovery_development/nci-60/default.htm.
Compounds with GIPRCNT values below 10 were considered active. Activity score was based on GIPRCNT using the following formula: […]
Score is 0 for GIPRCNT values of 100 or above, 50 for GIPRCNT values of 0, and 100 for GIPRCNT values of -100.

SMILES	growth
Cc1nn(-c2ccccc2)c2nc(CCl)[nH]c(=O)c12	2.09% (active)
O=c1c2ccccc2nc(COc2ccccc2)n1/N=C/C=C/c1ccccc1	72.1%
CCNCc1c(-c2cccc(OC(F)(F)F)c2)[nH]c2ccc(N3CCCC3)cc2c1=O	21.9%
Nc1ccc(-c2nnc(SCc3ccc(O)c4ncccc34)o2)cc1	0.185% (active)
Oc1ccccc1/C=N/Nc1nc(N/N=C/c2ccccc2O)nc(N2CCOCC2)n1	4.04% (active)
CS(=O)(=O)c1nccc(-c2c(-c3ccc(F)c(OCc4ccccc4)c3)nc3sccn23)n1	44.6%
CS(=O)c1nccc(-c2c(-c3ccc(F)c(OCc4ccc(F)cc4)c3)nc3sccn23)n1 (stereo not given)	78.6%
C=C(C)[C@@H]1CC[C@]2(COS(C)(=O)=O)CC[C@]3(C)[C@H](CC[C@@H]4[C@@]5(C)CCCNC(C)(C)[C@@H]5CC[C@]43C)[C@@H]12	-79% (active)
N=c1c2cc(-c3ccccc3)oc2ncn1/N=C/c1ccccc1	66.3%
CCCCCc1ccc(S(=O)(=O)N(C(C)=O)c2cccc(-c3csc(N(CCN4CCN(C)CC4)C(C)=O)n3)c2)cc1	-92.1% (active)
O=C(COc1ccc(C2SCC(=O)N2c2ccc(F)cc2)cc1)c1ccccc1 (stereo not given)	87.6%
C/C(=C(/C)C1CC1CCN(C(=O)c1ccc([N+](=O)[O-])cc1)S(=O)(=O)c1ccc(C)cc1)C1CCCCC1 (stereo not given)	93.9%
C/C(=N\NC(=O)CSc1nc2sc3c(c2c(=O)n1-c1ccccc1)CCC(C)C3)c1ccc(Cl)cc1 (stereo not given)	6.72% (active)
CCN1C(=O)N(CC)C2SC(N/N=C/C=C/c3ccccc3OC)=NC21 (stereo not given)	5.74% (active)
Cc1ccc(NC(=O)N[C@@H](Cc2cc(F)cc(F)c2)C(=O)NC2C(=O)N3CCC[C@H]3C(=O)N3CCCC[C@H]3C(=O)N[C@@H](C)C(=O)N3C[C@H](C)C[C@H]3C(=O)O[C@H]2C)c(F)c1 (stereo not given in full)	25.3%
CN1CCN(c2nc(-c3cnc4ccccc4n3)cc3ccccc23)CC1	20%
CCNC(=O)Oc1ccc(/C(=C(/C)c2ccc(Cl)cc2)c2ccc(OCCN(C)C)cc2)cc1	41.5%
N/C(=N\c1nc2ccc([N+](=O)[O-])cc2s1)C(Cl)(Cl)Cl	76%
COc1cc(/C=N/n2cnc3oc(-c4ccccc4)cc3c2=N)cc(CN2CCN(C)CC2)c1O	79%
CC1CCc2c(sc3nc(SCC(=O)N/N=C/c4ccc(Cl)cc4)n(-c4ccccc4)c(=O)c23)C1 (stereo not given)	84.1%

SMILES	growth
N#C/C(=C\c1ccc(-c2ccc(F)cc2)o1)C(=O)Nc1ncc(Cc2ccc(Cl)cc2Cl)s1	-85.6% (active)
C#C[C@]1(O)CC[C@H]2[C@@H]3CC=C4c5sc(C6CCOCC6)nc5CC[C@]4(C)[C@H]3CC[C@@]21C	65.8%
NCCN1CCN(c2nc(-c3ccccc3)nc3nc(-c4ccccc4)oc23)CC1	-90.6% (active)
COc1ccc(-c2nn(-c3ccccc3)cc2/C=C/C(=O)c2ccc(NC(=O)CCCCCCC(=O)NO)cc2)cc1	90.4%
O=S(=O)(Nc1ccc(C2CC2)cc1)c1ccc(-c2cnc(C3CC3)o2)cc1	55.7%
N#Cc1c(-c2cccs2)cc(-c2cnccn2)nc1SCC(=O)NNC(=S)Nc1ccc(F)cc1	72.1%
Cc1occc1-c1nc2s/c(=C\c3cn(-c4ccccc4)nc3-c3ccccc3)c(=O)n2n1	103%
Cc1nn(-c2ccc(Cl)cc2)c(C)c1N=Nc1ccc2oc(=O)ccc2c1	69.6%
CCN1CCN(c2cc(C(=O)Nc3nc4ccc(Oc5ccnc(C(=O)NC)c5)cc4s3)cc(C(F)(F)F)c2)CC1	34.6%
O=c1cc(-c2ccccc2)nc2sc(-c3c[nH]c4ccc(F)cc34)nn12	72%
O=C1[C@H]2Cc3c([nH]c4ccccc34)[C@H](c3ccc(Cl)cc3)N2C(=O)CN1C1CCN(Cc2c(Cl)cccc2Cl)CC1	15.3%
Cc1cnc2nc(NN)[nH]n12	87.5%
O=C(CSc1nnc(-c2ccc(Cl)cc2)n1-c1ccccc1)Nc1ccc(F)cc1	49.2%
Cn1cc(-c2nn3cc(-c4cccnc4)nc3s2)c2ccccc21	37.9%
COc1cc(/C=N/n2cnc3oc(-c4ccccc4)cc3c2=N)cc(CN2CCOCC2)c1O	8.3% (active)
O=[N+]([O-])c1ccc(-c2nnc(SCc3ccc(O)c4ncccc34)n2-c2ccccc2)cc1	-19.9% (active)
Oc1ccc(CSc2nnc(-c3cnccn3)n2-c2ccccc2)c2cccnc12	15.5%
COc1ccc(C(=O)c2c(N)c(C#N)cn2-c2cccc(OC)c2)cc1	37.9%
CCCC(=O)NC(c1cccnc1)c1cc(Cl)c2cccnc2c1O (stereo not given)	32.7%
COc1ccc([C@@H]2[C@@H](O)C(=O)N2c2cc(OC)c(OC)c(OC)c2)cc1Cl	18.5%
